Experimental data from PubChem BioAssay (NCI).
About 79,000 compounds went through this panel and 15% of them were active in at least one assay; those are over-represented in the sample as a whole. Calls of active or inactive are those of the source. Cut-off read from the data, not from the text of the source: active = growth inhibition above about 70%; inactive = the rest.

Experiments:
[1] = NCI Yeast Anticancer Drug Screen. Data for the rad52 strain (AID 147);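 note: 0% = growth of vehicle-treated control cultures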; settings: S. cerevisiae rad52 mutant growth inhibition, active compounds read high
Procedure, shortened: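 Here a repair-compromised yeast strain receives each compound; its growth is then quantified and normalised to vehicle-only controls.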

[2] = NCI Yeast Anticancer Drug Screen. Data for the wt1 strain (AID 149);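 note: 0% = growth of vehicle-treated wt1 cultures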; settings: S. cerevisiae wt1 strain (SPY 50644) growth inhibition, active compounds read high
Procedure, shortened: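 Readout: yeast growth inhibition, normalised to vehicle controls, in the wt1 strain exposed to test compounds.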

[3] = NCI Yeast Anticancer Drug Screen. Data for the rad50EPP+ strain (AID 151);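 note: 0% = growth of vehicle-treated control cultures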; settings: S. cerevisiae rad50 mutant strain, active compounds read high
Procedure, shortened: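 Read-out is yeast growth inhibition relative to vehicle; cells used were the rad50EPP+ strain.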

[4] = NCI Yeast Anticancer Drug Screen. Data for the rad50 strain (AID 155);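 note: 0% = growth of vehicle-only cultures of the same strain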; settings: S. cerevisiae rad50 strain growth inhibition, active compounds read high
Procedure, shortened: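 Compounds were tested on a yeast strain with an engineered DNA damage repair alteration; the reported value is growth inhibition normalised to vehicle treatment.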

[5] = NCI Yeast Anticancer Drug Screen. Data for the mec2-1 strain (AID 157); settings: S. cerevisiae mec2-1 strain, active compounds read high
Procedure, shortened: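 Using mec2-1 yeast: add compound, measure growth, express inhibition versus vehicle-treated cultures.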

[6] = NCI Yeast Anticancer Drug Screen. Data for the rad14 strain (AID 159);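 note: 0% = growth of vehicle-treated control cultures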; settings: S. cerevisiae rad14 strain growth inhibition, active compounds read high
Procedure, shortened: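 Compound-treated yeast with a defined DNA-repair lesion; growth inhibition normalised to vehicle-treated cultures.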

[7] = NCI Yeast Anticancer Drug Screen. Data for the sgs1 mgt1 strain (AID 161);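 note: 0% = growth of cultures given vehicle only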; settings: S. cerevisiae sgs1 mgt1 strain, active compounds read high
Procedure, shortened: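 Growth of a repair-deficient yeast mutant was monitored after compound treatment and expressed as inhibition relative to vehicle-treated cultures.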

[8] = NCI Yeast Anticancer Drug Screen. Data for the CLN2oe strain (AID 163);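 note: 0% = growth of vehicle-only control cultures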; settings: S. cerevisiae CLN2oe strain, active compounds read high
Procedure, shortened: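 Whole-cell yeast growth assay. A strain engineered for altered cell-cycle control received compound, and inhibition relative to vehicle-treated cultures was recorded.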

[9] = NCI Yeast Anticancer Drug Screen. Data for the cln2 rad14 strain (AID 165);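 note: 0% = growth equal to vehicle treated cultures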; settings: S. cerevisiae cln2 rad14 strain, active compounds read high
Procedure, shortened: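 Yeast strain cln2 rad14, bearing defects in cell cycle control and DNA repair, serves as the test system; values reflect growth inhibition compared with vehicle.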

[10] = NCI Yeast Anticancer Drug Screen. Data for the bub3 strain (AID 167); settings: S. cerevisiae bub3 mutant strain, active compounds read high
Procedure, shortened: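 Growth of a checkpoint-deficient yeast mutant is measured after compound exposure. Values represent inhibition relative to vehicle.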

[11] = NCI Yeast Anticancer Drug Screen. Data for the wt2 strain (AID 169);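 note: 0% = growth of vehicle-treated yeast cultures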; settings: S. cerevisiae wt2 strain growth inhibition, active compounds read high
Procedure, shortened: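 Treated yeast vs. vehicle-treated yeast: growth inhibition determined.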

[12] = NCI Yeast Anticancer Drug Screen. Data for the mlh1 strain (AID 171);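 note: 0% = growth of vehicle-treated control cultures of the same strain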; settings: S. cerevisiae mlh1 strain growth inhibition, active compounds read high
Procedure, shortened: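 A yeast strain with a defined genetic lesion serves as the test organism. Cultures receive compound or vehicle, and growth is measured.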

[13] = NCI Yeast Anticancer Drug Screen. Data for the sgs1 strain (AID 173);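 note: 0% = growth of vehicle-only control cultures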; settings: S. cerevisiae sgs1 mutant, active compounds read high
Procedure, shortened: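 A genetically defined yeast mutant is incubated with the test compound, and its growth is compared to that of the same strain given vehicle.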

[14] = NCI Yeast Anticancer Drug Screen. Data for the mlh1 rad18 strain (AID 175); settings: S. cerevisiae mlh1 rad18 strain growth inhibition, active compounds read high
Procedure, shortened: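 Steps: expose repair-defective yeast to compound; measure growth; express inhibition against vehicle-treated controls.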

[15] = NCI Yeast Anticancer Drug Screen. Data for the rad18 strain (AID 177); settings: S. cerevisiae rad18 mutant growth inhibition, active compounds read high
Procedure, shortened: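 Measured value is growth inhibition of a yeast strain bearing a DNA repair alteration, referenced to vehicle-treated cells.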

[16] = at 5.0 µM (retest, dose inferred, filed as 0.5)
[17] = at 50.0 µM (retest, dose inferred, filed as 5.0)

Measured: growth inhibition

CC(=O)CCC1=C(C)C(=O)C(=O)C(C)=C1O
active: [1]; at 100.0 µM 91% | [2]; at 100.0 µM 80% | [4]; at 100.0 µM 89% | [5]; at 100.0 µM 83% | [6]; at 100.0 µM 85% | [8]; at 100.0 µM 74% | [10]; at 50.0 µM 75% | [10]; at 100.0 µM 89% | [11]; at 100.0 µM 94% | [12]; at 100.0 µM 96% | [13]; at 100.0 µM 91% | [15]; at 100.0 µM 90%
inactive: [1]; at 1.2 µM -2% | [1]; at 3.7 µM -3% | [1]; at 11.0 µM -4% | [1]; at 33.0 µM 20% | [2]; at 1.2 µM -4% | [2]; at 3.7 µM -8% | [2]; at 11.0 µM -3% | [2]; at 33.0 µM 7% | [3]; at 1.2 µM -2% | [3]; at 3.7 µM -1% | [3]; at 11.0 µM 0% | [3]; at 33.0 µM 7% | [3]; at 100.0 µM 16% | [4]; at 1.2 µM 0% | [4]; at 3.7 µM 9% | [4]; [16] -6% | [4]; at 11.0 µM 14% | [4]; at 33.0 µM 34% | [4]; [17] 42% | [4]; at 50.0 µM 7.5% | [5]; at 1.2 µM -3% | [5]; at 3.7 µM -6% | [5]; [16] -4% | [5]; at 11.0 µM -9% | [5]; at 33.0 µM 13% | [5]; [17] 12% | [5]; at 50.0 µM 34.7% | [6]; at 1.2 µM -2% | [6]; at 3.7 µM -1% | [6]; at 11.0 µM 5% | [6]; at 33.0 µM 27% | [7]; [16] 6% | [7]; [17] 25% | [7]; at 50.0 µM 39% | [8]; at 1.2 µM 1% | [8]; at 3.7 µM 7% | [8]; at 11.0 µM 7% | [8]; at 33.0 µM 20% | [9]; [16] -6% | [9]; [17] 16% | [9]; at 50.0 µM 14.1% | [10]; at 1.2 µM -5% | [10]; at 3.7 µM -16% | [10]; [16] -14% | [10]; at 11.0 µM 6% | [10]; at 33.0 µM 17% | [10]; [17] 15% | [11]; at 1.2 µM -3% | [11]; at 3.7 µM -3% | [11]; at 11.0 µM -1% | [11]; at 33.0 µM 23% | [12]; at 1.2 µM -5% | [12]; at 3.7 µM -3% | [12]; at 11.0 µM -23% | [12]; at 33.0 µM 13% | [13]; at 1.2 µM -3% | [13]; at 3.7 µM -6% | [13]; at 11.0 µM -2% | [13]; at 33.0 µM 22% | [14]; [16] -28% | [14]; [17] 46% | [14]; at 50.0 µM 20.4% | [15]; at 1.2 µM -4% | [15]; at 3.7 µM -7% | [15]; at 11.0 µM -3% | [15]; at 33.0 µM 14%
